Set-up in all cases: scale not given: direction of the effect not stated beside the values
Assay [1] addresses Protein translocase subunit SecA (Escherichia coli (strain K12)) (UniProt P10408). Nature of the assay: Assay to Identify E. coli SecA ATPase Inhibitors. It counts as functional. The note with it: 30 µM.
Assay [2] concerns the target T1, Ubiquitin-activating enzyme e1, putative (Leishmania donovani (strain BPK282A1)) (UniProt E9BSI1).
T1 sequence (whole entry): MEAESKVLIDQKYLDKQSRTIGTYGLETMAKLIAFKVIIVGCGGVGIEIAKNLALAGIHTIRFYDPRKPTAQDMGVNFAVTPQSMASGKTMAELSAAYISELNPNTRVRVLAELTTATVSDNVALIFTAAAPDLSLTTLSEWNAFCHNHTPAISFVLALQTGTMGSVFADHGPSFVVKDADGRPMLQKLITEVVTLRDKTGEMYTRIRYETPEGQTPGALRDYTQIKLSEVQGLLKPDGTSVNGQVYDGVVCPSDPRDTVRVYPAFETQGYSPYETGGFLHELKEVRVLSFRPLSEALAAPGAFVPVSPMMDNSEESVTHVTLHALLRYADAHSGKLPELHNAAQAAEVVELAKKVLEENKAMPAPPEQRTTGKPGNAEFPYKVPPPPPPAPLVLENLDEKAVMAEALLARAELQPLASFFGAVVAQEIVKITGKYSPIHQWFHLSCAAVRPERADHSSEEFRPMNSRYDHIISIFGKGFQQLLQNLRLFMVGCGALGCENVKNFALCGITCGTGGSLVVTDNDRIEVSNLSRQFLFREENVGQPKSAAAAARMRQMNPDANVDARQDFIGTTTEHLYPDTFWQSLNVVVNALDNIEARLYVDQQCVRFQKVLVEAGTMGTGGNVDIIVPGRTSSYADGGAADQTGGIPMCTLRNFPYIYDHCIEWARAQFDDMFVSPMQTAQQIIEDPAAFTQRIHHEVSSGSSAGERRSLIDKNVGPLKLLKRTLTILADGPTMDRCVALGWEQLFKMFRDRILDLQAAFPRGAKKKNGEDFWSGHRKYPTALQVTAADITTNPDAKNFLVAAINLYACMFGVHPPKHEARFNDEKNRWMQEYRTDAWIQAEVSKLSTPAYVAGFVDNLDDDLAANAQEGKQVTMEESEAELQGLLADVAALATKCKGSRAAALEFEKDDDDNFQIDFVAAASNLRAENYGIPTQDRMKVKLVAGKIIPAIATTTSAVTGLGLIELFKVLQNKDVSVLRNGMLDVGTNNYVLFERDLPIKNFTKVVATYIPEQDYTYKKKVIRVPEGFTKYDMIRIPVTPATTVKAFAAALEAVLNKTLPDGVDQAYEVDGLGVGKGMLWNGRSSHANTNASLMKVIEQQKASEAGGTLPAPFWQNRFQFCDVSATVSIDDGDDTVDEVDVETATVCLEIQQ
Nature of the assay: Leishmania donovani Ubiquitin Activating Enzyme (LdE1). The class given is functional. The following applies: 30 µM.

In assay [3] the target is AMP-activated protein kinase, AMPK (Homo sapiens) (UniProt P54646+O43741+P54619+Q9UGJ0+Q9Y478+Q13131+Q9UGI9). Kind of assay: AMP-dependent Kinase enzyme assay. An in vitro enzyme assay that detects ADP turnover that is directly proportional to AMPK activity. This uses naive AMPK that is activated during the assay with MK-8722. The class given is functional. The note with it: 30 µM.

Assay [4] addresses Sialic acid-binding Ig-like lectin 9 (Homo sapiens) (UniProt Q9Y336). Nature of the assay: Hs-Siglec9 ALPHAscreen SOP 20170721. The note with it: 10 µM. A general note: In Alpha technology, singlet oxygen from a donor bead excites a nearby acceptor bead.
The next assay relates to Trypanosoma cruzi. Nature of the assay: Trypanosoma cruzi phosphomannomutase and mannose-1-phosphate guanylyltransferase assay. The class given is functional. The note with it: 10 µM.
The target in assay [5] is T2, Arginase-2, mitochondrial (Homo sapiens) (UniProt P78540).
T2 sequence (whole entry): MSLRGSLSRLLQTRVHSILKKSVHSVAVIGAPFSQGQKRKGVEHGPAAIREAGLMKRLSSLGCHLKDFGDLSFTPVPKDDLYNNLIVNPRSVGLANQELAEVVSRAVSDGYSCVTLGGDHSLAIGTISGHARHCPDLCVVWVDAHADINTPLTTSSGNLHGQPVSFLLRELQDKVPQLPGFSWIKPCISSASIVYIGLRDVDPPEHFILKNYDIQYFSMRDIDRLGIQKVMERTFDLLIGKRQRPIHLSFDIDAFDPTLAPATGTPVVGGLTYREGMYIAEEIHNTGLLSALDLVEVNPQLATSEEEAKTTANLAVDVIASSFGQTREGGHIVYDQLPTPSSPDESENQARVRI
Kind of assay: in vitro enzyme assay to detect the production of urea directly proportional to the activity of Arginase II. Also: in the data most compounds retested in dose-response had high values. The class given is functional. The note with it: 33.3 µM.

The target in assay [6] is T3, Proteasome subunit beta (Trypanosoma cruzi) (UniProt O96673).
T3 sequence (whole entry): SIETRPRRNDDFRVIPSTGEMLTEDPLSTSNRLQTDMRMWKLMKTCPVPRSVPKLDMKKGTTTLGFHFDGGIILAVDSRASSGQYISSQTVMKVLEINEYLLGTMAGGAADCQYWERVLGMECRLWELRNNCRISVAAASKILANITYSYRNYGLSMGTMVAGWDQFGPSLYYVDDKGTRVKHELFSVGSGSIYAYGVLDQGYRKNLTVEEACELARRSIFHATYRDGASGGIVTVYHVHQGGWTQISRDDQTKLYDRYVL
Nature of the assay: Trypanosoma cruzi proteasome chymotrypsin-like activity (TcProtChymo) assay. Also: in the data most compounds retested in dose-response had high values. The following applies: 9.37 µM. It counts as functional.

The species entered for the next assay is Homo sapiens. Kind of assay: To identify inhibition of the IFN signalling (Jak-Stat) pathway via expression of an eGFP reporter gene under the control of an IFN-stimulated response element (ISRE) containing MxA promoter. The following applies: 30 µM. The class given is functional. On the technique in general: A reporter such as luciferase makes a cellular process visible.

For assay [7], the target named is T4, Tyrosyl-tRNA synthetase, putative (Trypanosoma cruzi (strain CL Brener)) (UniProt Q4DSP6).
T4 sequence (whole entry): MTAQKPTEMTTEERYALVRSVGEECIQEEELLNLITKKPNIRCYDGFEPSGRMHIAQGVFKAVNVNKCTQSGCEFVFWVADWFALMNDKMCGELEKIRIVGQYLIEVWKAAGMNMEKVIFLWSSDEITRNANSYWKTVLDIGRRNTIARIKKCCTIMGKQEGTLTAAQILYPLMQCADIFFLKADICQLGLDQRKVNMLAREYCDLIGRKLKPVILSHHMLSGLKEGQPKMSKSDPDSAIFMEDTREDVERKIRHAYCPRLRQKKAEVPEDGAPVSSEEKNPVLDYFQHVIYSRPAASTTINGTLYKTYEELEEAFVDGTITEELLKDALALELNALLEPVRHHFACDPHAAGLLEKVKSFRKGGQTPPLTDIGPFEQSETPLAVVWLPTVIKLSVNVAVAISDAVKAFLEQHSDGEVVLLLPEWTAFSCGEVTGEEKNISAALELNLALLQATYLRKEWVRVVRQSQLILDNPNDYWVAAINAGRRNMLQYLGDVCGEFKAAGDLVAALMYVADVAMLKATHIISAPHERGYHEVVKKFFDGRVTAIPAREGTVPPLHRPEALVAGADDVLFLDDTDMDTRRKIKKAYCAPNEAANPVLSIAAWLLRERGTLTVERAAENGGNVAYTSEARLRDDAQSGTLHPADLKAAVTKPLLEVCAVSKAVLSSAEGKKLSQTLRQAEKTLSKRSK
Kind of assay: Trypanosoma cruzi tyrosyl tRNA synthetase (TcYRS) _High Tyrosine SOP. Also: in the data most compounds retested in dose-response had high values. It counts as functional. The note with it: 30 µM.

Assay [8] deals with T4, Tyrosyl-tRNA synthetase, putative (Trypanosoma cruzi (strain CL Brener)). Nature of the assay: Trypanosoma cruzi tyrosyl tRNA synthetase (TcYRS) SOP. It counts as functional. The following applies: 30 µM.
The target in assay [9] is Chromo domain-containing protein 1 (Saccharomyces cerevisiae (strain ATCC 204508 / S288c) (Baker's yeast)) (UniProt P32657). Kind of assay: ScCHD-1 Enzyme Inhibition Assay. Also: in the data most compounds retested in dose-response had high values. The following applies: 30 µM. It counts as functional.
Chromo domain-containing protein 1 (Saccharomyces cerevisiae (strain ATCC 204508 / S288c) (Baker's yeast)), sequence (P32657 whole entry, the tested form may be a part): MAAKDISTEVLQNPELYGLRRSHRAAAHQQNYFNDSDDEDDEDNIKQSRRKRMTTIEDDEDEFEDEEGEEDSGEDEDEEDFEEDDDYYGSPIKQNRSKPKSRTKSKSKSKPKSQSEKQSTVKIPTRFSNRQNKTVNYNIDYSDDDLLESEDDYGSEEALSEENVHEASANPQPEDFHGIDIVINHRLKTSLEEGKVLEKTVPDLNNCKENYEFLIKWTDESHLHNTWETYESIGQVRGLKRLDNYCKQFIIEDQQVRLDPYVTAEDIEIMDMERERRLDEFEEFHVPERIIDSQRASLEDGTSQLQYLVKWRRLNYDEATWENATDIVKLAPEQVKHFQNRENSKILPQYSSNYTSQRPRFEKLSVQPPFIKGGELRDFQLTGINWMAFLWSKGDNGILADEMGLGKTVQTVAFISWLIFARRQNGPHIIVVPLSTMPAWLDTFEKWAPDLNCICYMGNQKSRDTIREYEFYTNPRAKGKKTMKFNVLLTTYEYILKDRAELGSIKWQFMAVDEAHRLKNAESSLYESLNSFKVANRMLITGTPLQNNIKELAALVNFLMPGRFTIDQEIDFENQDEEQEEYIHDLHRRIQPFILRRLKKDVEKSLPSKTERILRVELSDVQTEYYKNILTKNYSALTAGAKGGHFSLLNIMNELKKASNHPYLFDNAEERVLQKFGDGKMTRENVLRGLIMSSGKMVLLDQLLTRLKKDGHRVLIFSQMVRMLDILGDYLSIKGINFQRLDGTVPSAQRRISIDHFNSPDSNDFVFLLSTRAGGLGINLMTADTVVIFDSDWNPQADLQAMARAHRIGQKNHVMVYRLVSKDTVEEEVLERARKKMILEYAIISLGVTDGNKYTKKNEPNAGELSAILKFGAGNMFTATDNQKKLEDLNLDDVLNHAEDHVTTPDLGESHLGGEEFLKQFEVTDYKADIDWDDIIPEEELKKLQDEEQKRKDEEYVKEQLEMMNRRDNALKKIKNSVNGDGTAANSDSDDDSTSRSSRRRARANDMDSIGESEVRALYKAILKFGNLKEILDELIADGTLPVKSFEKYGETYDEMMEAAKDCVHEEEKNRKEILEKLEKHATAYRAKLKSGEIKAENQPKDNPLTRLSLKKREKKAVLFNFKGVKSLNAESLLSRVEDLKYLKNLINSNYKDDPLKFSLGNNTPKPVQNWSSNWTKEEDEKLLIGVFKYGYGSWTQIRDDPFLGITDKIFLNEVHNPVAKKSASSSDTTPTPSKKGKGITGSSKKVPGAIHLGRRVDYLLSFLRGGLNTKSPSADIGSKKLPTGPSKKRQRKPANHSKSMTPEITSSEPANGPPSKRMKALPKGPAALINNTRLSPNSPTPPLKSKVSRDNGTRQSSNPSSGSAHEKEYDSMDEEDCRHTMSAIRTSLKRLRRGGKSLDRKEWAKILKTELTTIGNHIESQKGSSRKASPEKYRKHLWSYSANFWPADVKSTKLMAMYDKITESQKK

SMILES strings stand for the structures. For some of these results: Measured potencies and affinities stand elsewhere.

Protein translocase subunit SecA (Escherichia coli (strain K12)), sequence (P10408 whole entry): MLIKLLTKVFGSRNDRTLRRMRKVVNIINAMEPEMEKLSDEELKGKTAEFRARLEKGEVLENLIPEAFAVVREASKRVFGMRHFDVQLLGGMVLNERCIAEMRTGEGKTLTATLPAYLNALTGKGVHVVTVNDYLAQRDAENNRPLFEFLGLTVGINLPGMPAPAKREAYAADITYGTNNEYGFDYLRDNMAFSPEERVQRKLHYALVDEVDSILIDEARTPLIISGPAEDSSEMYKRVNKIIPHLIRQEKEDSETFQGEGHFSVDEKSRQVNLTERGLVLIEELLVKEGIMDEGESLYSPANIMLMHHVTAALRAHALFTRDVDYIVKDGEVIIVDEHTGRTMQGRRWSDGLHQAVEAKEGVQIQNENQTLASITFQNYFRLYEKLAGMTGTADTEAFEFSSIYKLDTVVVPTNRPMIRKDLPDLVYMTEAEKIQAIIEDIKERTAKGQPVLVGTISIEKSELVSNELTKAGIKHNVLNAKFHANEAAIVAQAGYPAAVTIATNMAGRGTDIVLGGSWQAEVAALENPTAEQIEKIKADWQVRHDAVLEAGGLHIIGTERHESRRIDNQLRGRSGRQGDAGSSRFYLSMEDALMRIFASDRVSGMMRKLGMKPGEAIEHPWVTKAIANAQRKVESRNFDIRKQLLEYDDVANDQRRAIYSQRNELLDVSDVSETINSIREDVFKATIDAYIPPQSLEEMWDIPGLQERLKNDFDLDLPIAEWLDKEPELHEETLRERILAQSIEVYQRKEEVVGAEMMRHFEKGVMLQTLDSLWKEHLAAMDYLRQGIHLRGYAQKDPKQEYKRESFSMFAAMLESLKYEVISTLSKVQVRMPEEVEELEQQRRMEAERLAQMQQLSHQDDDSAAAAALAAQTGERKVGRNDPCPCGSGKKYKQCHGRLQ
Sialic acid-binding Ig-like lectin 9 (Homo sapiens), sequence (Q9Y336 whole entry): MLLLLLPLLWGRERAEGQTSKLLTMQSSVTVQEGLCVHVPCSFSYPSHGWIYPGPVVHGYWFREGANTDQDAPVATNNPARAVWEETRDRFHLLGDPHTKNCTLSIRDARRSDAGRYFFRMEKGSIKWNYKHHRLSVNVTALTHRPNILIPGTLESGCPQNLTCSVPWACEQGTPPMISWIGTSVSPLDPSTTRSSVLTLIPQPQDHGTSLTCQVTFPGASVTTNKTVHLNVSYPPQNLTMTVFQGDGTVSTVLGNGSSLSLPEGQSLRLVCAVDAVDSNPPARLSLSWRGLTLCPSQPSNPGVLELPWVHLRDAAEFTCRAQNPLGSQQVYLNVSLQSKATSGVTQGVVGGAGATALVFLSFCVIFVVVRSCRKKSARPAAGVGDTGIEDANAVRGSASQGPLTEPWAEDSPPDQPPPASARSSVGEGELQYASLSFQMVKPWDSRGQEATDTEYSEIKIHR

For `Cc1nn(C)c(N(C)C)c1CNCc1cccc(CN(C)C(C)C)c1`, the Percent Effect was -3.75% in assay [1]; 13.5% in assay [2]; -10.9% in assay [3]; 25.4% in assay [4]; 3.03% with Trypanosoma cruzi; 10.7% in [5]. The Percent Effect was 9.87% in [6]; -7.67% in the assay filed under Homo sapiens; 5.38% in [7]; 21% in [8]; -8.38% in assay [9].
As to `COc1ccc(C2CCCN2C(=O)CCNc2ncccn2)cc1` (stereo unspecified), the Percent Effect was -2.77% in [1]; 0% in assay [2]; -2.54% in assay [3]; 0.524% in [4]; -1.57% in the assay with Trypanosoma cruzi; 5% in [5]. Moreover, the Percent Effect in [6] was 7.1%; in the assay listed under Homo sapiens it was 1.66%; in [7] it was 1.07%; in assay [8], -5%; in assay [9], -1.55%.
For the molecule `COCC1CN(Cc2ccc(C)o2)Cc2nnn(CC3CC3)c21` (stereo unspecified), the Percent Effect was -3.94% in [1]; 2.6% in assay [2]; 4.37% in [3]; 2.36% in [4]; -2.46% with Trypanosoma cruzi; 2.76% in assay [5]. Also, the Percent Effect was 0.832% in assay [6]; -1.19% in the assay listed under Homo sapiens; -2.15% in assay [7]; -1.24% in [8]; 5.36% in assay [9].
On to `Cc1csc(N2CCCN(C(=O)C(C)n3ccnc3)CC2)n1` (stereo unspecified), for which the Percent Effect in assay [1] was -4.19%; in assay [2], 8.11%; in [3], 5.77%; in assay [4] it was 0.506%; in the assay with Trypanosoma cruzi, 6.78%; in assay [5], -2.77%. Besides, the Percent Effect in [6] was -0.718%; in the assay filed under Homo sapiens, 10.8%; in assay [7], 5.94%; in assay [8], 15.8%; in assay [9], 1.79%.
Consider `Cc1cnn(CCNCc2ccc(C#N)cc2F)c1`, for which the Percent Effect in assay [1] is -5.04%; in assay [2], 10.8%; in assay [3] it was -4.08%; in assay [4], 8.42%; in the assay on Trypanosoma cruzi it was -2.51%; in assay [5], 0.554%. The Percent Effect in assay [6] was 5.75%; in the assay filed under Homo sapiens, 7.34%; in [7], 6.93%; in [8], 13.4%; in assay [9], -0.768%.
Turning to `O=C(NCc1cnc2n1CCN(Cc1ccsc1)CC2)C1CCC1`, the Percent Effect in assay [1] was -5.62%; in assay [2], 8.11%; in [3] it was -0.353%; in [4], 4.49%; in the assay on Trypanosoma cruzi, 0.293%; in [5] it was 3.72%. Further, the Percent Effect in assay [6] was 5.24%; in the assay filed under Homo sapiens, -5.3%; in [7], 7.53%; in assay [8], 13.6%; in assay [9], -4.47%.
As to `O=C(N1CCCCC1)N1CCN(CC(O)c2ccc(F)cc2)CC1` (stereo unspecified), the Percent Effect in assay [1] is -0.539%; in assay [2] it was 13.2%; in assay [3] it was -0.12%; in [4], 5.2%; in the assay with Trypanosoma cruzi, -4.51%; in [5], 4.21%. Moreover, the Percent Effect was 4.84% in [6]; 20.8% in the assay filed under Homo sapiens; 8.33% in [7]; 17.1% in assay [8]; -5.09% in assay [9].
As to `CSc1ccc(S(=O)(=O)N2CCCCC2CCNC(C)=O)cc1` (stereo unspecified), the Percent Effect in assay [1] was 0.287%; in assay [2], 11%; in assay [3] it was -3.42%; in assay [4], 4.24%; with Trypanosoma cruzi, 1.59%; in [5], 1.6%. For the same molecule, the Percent Effect in assay [6] is 14.8%; in the assay filed under Homo sapiens, 9.17%; in assay [7] it was 7.29%; in assay [8], 16.1%; in [9] it was -5.63%.
Regarding `O=C(CCc1nc2cccnc2[nH]1)NCc1ccc2c(c1)OCO2`, the Percent Effect in [1] was -3.15%; in assay [2], 12%; in [3], 2.23%; in [4] it was 0.158%; in the assay on Trypanosoma cruzi it was 0%; in assay [5], -10.4%. Further, the Percent Effect in assay [6] was 14.1%; in the assay filed under Homo sapiens it was -11.6%; in [7] it was 9.52%; in assay [8] it was 17.9%; in [9], -10%.
For the molecule `CCn1ccnc1CN1CCN(CC(=O)NC(=O)NC2CC2)CC1`, the Percent Effect in [1] was -0.559%; in assay [2] it was 13.2%; in assay [3], 1.1%; in assay [4], 4.6%; in the assay on Trypanosoma cruzi it was 3.95%; in assay [5] it was 0%. Moreover, the Percent Effect was 16.5% in assay [6]; -2.49% in the assay filed under Homo sapiens; 8.33% in [7]; 19.5% in assay [8]; -6.48% in assay [9].
Consider `COc1c(CNC2CCN(C(C)(C)C)CC2)c(C(C)C)nn1C`, for which the Percent Effect in assay [1] was -3.54%; in assay [2] it was 10.5%; in [3], -6.9%; in [4] it was -3.36%; in the assay with Trypanosoma cruzi it was 6.07%; in assay [5], -2.52%. The Percent Effect in assay [6] was 4.65%; in the assay filed under Homo sapiens, -8.8%; in assay [7] it was 12.3%; in assay [8], 16.1%; in assay [9], -1.24%.

The record behind these values is ChEMBL document CHEMBL3988442, “University of Dundee, Small-Polar-MMV Screening Library” (2021).
